ADAM17 inh: ADAM17 inhibitors, primary screen, biochemical, QFRET; recombinant ADAM17, EDANS/DABCYL FRET peptide cleavage; inhibition, % at 6.95 µM; AID 720648, 2013; 0.83% of 370,000 active;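 active = inhibition above the mean of compounds lying between control limits plus 3 SD, set per campaign, cut at about 8.5% in these data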
FAS TE block: FAS thioesterase domain inhibitors, primary screen, biochemical, fluorescence intensity, uHTS; Fatty acid synthase (Homo sapiens), P49327; recombinant FAS-TE, OMFH fluorogenic substrate, fluorescence endpoint; inhibition, % at 15 µM; 0.67% of 360,000 active;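 active = compounds whose normalised, plate-corrected inhibition of enzyme fluorescence in the single-dose primary screen is 50% or more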
NPR1 activator: GC-A stimulated cGMP production enhancers – HEK293 GC-A cells, cGMP TR-FRET, EC30 ANP, primary screen; activation, % at 10 µM; 0.14% of 370,000 active; 0% at EC30 ANP, 100% saturating ANP; in the data active = activation above about 40%
ADAM10 inh: human ADAM10 inhibitors, primary screen, biochemical, QFRET, HTS | Disintegrin and metalloproteinase domain-containing protein 10 (Homo sapiens), O14672 | recombinant ADAM10, EDANS/DABCYL FRET peptide cleavage, 3 h | inhibition, % at 7 µM | 0.62% of 370,000 active | AID 720582, 2013;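 active = inhibition above a per-campaign cutoff equal to the mean of compounds falling between control-based bounds plus 3 SD, cut at about 20% in these data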
GC-B act: human GC-B receptor activators, primary screen, HEK293 GC-B cells, cGMP TR-FRET, EC30 CNP | Atrial natriuretic peptide receptor 2 (Homo sapiens), P20594 | 0% at EC30 CNP, 100% saturating CNP | activation, % at 10 µM | 0.11% of 370,000 active | AID 1920062, 2024;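 active = activation at 10 µM reaching about 35% in either raw or pattern-adjusted values, limit read from the data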
Target sequence (P20594 whole entry, looked up): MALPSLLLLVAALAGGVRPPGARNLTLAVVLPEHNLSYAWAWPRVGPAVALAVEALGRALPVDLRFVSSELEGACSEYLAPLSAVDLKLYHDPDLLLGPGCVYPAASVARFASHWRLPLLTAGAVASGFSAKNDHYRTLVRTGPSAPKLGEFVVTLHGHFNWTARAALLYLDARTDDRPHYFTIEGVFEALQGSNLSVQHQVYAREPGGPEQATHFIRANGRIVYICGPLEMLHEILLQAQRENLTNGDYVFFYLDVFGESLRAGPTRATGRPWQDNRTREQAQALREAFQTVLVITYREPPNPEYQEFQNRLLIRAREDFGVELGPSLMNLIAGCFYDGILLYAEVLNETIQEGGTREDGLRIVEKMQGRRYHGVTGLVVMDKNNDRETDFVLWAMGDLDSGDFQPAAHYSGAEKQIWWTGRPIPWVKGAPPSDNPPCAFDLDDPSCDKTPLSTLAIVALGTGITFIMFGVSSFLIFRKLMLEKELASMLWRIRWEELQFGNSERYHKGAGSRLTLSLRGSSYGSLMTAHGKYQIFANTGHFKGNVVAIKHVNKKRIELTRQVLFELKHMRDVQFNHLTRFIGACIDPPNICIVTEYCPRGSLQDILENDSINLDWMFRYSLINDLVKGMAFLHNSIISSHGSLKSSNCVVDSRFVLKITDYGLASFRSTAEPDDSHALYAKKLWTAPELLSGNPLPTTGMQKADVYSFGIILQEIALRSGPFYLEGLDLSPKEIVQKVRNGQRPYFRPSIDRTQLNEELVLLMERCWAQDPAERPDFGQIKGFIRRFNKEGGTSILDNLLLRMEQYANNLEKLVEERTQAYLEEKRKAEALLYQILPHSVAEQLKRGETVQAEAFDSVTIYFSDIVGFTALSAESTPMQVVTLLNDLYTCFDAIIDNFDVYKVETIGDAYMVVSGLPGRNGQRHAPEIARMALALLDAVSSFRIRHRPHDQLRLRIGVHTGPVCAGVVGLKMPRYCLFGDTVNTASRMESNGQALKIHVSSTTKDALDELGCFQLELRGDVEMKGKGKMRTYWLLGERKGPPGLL
ADAM10 counter: ADAM10 inhibitors, counter-screen for ADAM17 exosite inhibitor project, biochemical, FRET, human ADAM10; shares compounds with ADAM17 inh; recombinant ADAM10, EDANS/DABCYL FRET peptide cleavage, 3 h; inhibition, % at 6.95 µM; 47% of 2,900 active; AID 743256, 2014;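 active = mean inhibition over the triplicate runs exceeds the activity threshold set in the earlier primary screen, cut at about 20% in these data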
ADAM17 confirm: ADAM17 inhibitors, hit retest, confirmation, biochemical, QFRET peptide cleavage. shares compounds with ADAM17 inh. recombinant ADAM17, EDANS/DABCYL QFRET peptide cleavage. inhibition, % at 6.95 µM. 65% of 2,900 active;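 active = mean inhibition across replicates above the hit cutoff set in the primary screen, cut at about 8.5% in these data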
Hits are given with their value. The list is not random: actives were taken first. Their share in the collection is about 2%.

Results for NC(CSC1(c2cccc3ccccc23)c2ccccc2-c2ccccc21)C(=O)O (centres undefined) ?
ADAM17 inh: 10; FAS TE block: inactive; NPR1 activator: inactive; ADAM10 inh: inactive; GC-B act: inactive; ADAM10 counter: inactive; ADAM17 confirm: 10

Results for CCCCOc1ccc(NC(=O)CN2CCN(Cc3ccccc3)CC2)cc1 ?
ADAM17 inh: 8.8; FAS TE block: inactive; NPR1 activator: inactive; ADAM10 inh: inactive; GC-B act: inactive; ADAM10 counter: inactive; ADAM17 confirm: inactive

How did CN1CCS/C1=C/C=C1\SC(=S)N(CC(=O)O)C1=O do in these assays?
ADAM17 inh: 8.9; FAS TE block: inactive; NPR1 activator: inactive; ADAM10 inh: inactive; GC-B act: inactive; ADAM10 counter: 26.8; ADAM17 confirm: 13.1

How did COc1ccccc1CNC(=O)COC(=O)c1cc(S(=O)(=O)N2CCOCC2)ccc1Cl do in these assays?
ADAM17 inh: inactive; FAS TE block: inactive; NPR1 activator: inactive; ADAM10 inh: inactive; GC-B act: inactive

How did CCc1nnn2c1Cn1c3ccccc3c(=O)n1[C@@H](C(C)C)C2 do in these assays?
ADAM17 inh: inactive; NPR1 activator: inactive; ADAM10 inh: inactive; GC-B act: inactive

Results for CN(C)C(=O)CCc1ccc2c3c([nH]c2c1)[C@]1(CCC2CCCC2)[C@@H](C(=O)N2CCOCC2)C[C@H](CC(=O)NCCCn2ccnc2)C(=O)N1CC3 ?
ADAM17 inh: inactive; FAS TE block: inactive; NPR1 activator: inactive; ADAM10 inh: inactive; GC-B act: inactive

What do the screens show for `COC(=O)C1=C(C)N(C)C(=NCC2CC2)NC1c1cccc(Cl)c1` (centres undefined)?
ADAM17 inh: inactive; NPR1 activator: inactive; ADAM10 inh: inactive; GC-B act: inactive

How did Cc1cccc(NCC(=O)NNC(=S)Nc2ccccc2)c1 do in these assays?
ADAM17 inh: 11.6; FAS TE block: inactive; NPR1 activator: inactive; ADAM10 inh: inactive; GC-B act: inactive; ADAM10 counter: inactive; ADAM17 confirm: inactive

Results for O=C(COC(=O)c1ccc([N+](=O)[O-])cc1)NC1CCCC1 ?
ADAM17 inh: inactive; FAS TE block: inactive; NPR1 activator: inactive; ADAM10 inh: inactive; GC-B act: inactive

What do the screens show for `CCc1ccc(OCC2c3cc(OC)c(OC)cc3CCN2C(=S)NCCOC)cc1` (centres undefined)?
ADAM17 inh: 10.1; FAS TE block: inactive; NPR1 activator: inactive; ADAM10 inh: inactive; GC-B act: inactive; ADAM10 counter: 39.4; ADAM17 confirm: 21.1

Results for COCc1cc(N2CCNC[C@H]2C)ccc1N1CCN(Cc2ccccc2)[C@H](C)C1 ?
ADAM17 inh: inactive; NPR1 activator: inactive; ADAM10 inh: inactive; GC-B act: inactive

Results for CCN(CC)c1ccc(NC(=O)c2cc3c(OC)cccc3[nH]2)cc1 ?
ADAM17 inh: 16.9; FAS TE block: inactive; NPR1 activator: inactive; ADAM10 inh: inactive; GC-B act: inactive; ADAM10 counter: inactive; ADAM17 confirm: inactive

What do the screens show for `Cc1ccc(NS(=O)(=O)c2cc(C(=O)Nc3cccc([N+](=O)[O-])c3)ccc2C)cc1`?
ADAM17 inh: inactive; FAS TE block: inactive; NPR1 activator: inactive; ADAM10 inh: inactive; GC-B act: inactive

Results for O=C(CSc1ccc(-c2ccco2)nn1)c1ccc(F)cc1 ?
ADAM17 inh: 9.4; FAS TE block: inactive; NPR1 activator: inactive; ADAM10 inh: inactive; GC-B act: inactive; ADAM10 counter: inactive; ADAM17 confirm: inactive

What do the screens show for `O=C(CN1c2ccccc2Sc2ccccc21)NNC(=O)Nc1cccc(Cl)c1`?
ADAM17 inh: 8.8; FAS TE block: inactive; NPR1 activator: inactive; ADAM10 inh: inactive; GC-B act: inactive; ADAM10 counter: inactive; ADAM17 confirm: 8.9

Results for O=S1(=O)c2ccc(N3CCN(Cc4ccccc4F)CC3)cc2Oc2ccccc2CN1Cc1cn(Cc2cccc(F)c2)nn1 ?
ADAM17 inh: inactive; NPR1 activator: inactive; ADAM10 inh: inactive; GC-B act: inactive

What do the screens show for `CSc1ccccc1OCc1cc(C(=O)N2CCN(c3ccccc3)CC2C)no1` (centres undefined)?
ADAM17 inh: inactive; FAS TE block: inactive; NPR1 activator: inactive; ADAM10 inh: inactive; GC-B act: inactive

What do the screens show for `O=C(CN1C(=O)NC2(CCCCCCC2)C1=O)NCc1ccc(Cl)cc1`?
ADAM17 inh: 11.3; FAS TE block: inactive; NPR1 activator: inactive; ADAM10 inh: inactive; GC-B act: inactive; ADAM10 counter: inactive; ADAM17 confirm: inactive

What do the screens show for `Cc1cc(/C=C2\NC(=S)N(C)C2=O)ccc1N1CCCC1`?
ADAM17 inh: 8.9; FAS TE block: inactive; NPR1 activator: inactive; ADAM10 inh: inactive; GC-B act: inactive; ADAM10 counter: inactive; ADAM17 confirm: inactive

Results for COC(=O)c1cc(S(=O)(=O)N2CCN(c3ccccc3Cl)CC2)cn1C ?
ADAM17 inh: inactive; NPR1 activator: inactive; ADAM10 inh: inactive; GC-B act: inactive

Results for COc1ccc(/C=N/Nc2nc3ccccc3s2)cc1O ?
ADAM17 inh: inactive; FAS TE block: inactive; NPR1 activator: inactive; ADAM10 inh: inactive; GC-B act: inactive

How did C=CCNC(=S)NNC(=O)CSc1nc2ccccc2s1 do in these assays?
ADAM17 inh: 11; FAS TE block: inactive; NPR1 activator: inactive; ADAM10 inh: inactive; GC-B act: inactive; ADAM10 counter: inactive; ADAM17 confirm: inactive

How did Cc1ccc(-n2c(SCC(=O)NNC(=S)Nc3ccccc3)nc3ccccc3c2=O)cc1 do in these assays?
ADAM17 inh: 11.7; FAS TE block: inactive; NPR1 activator: inactive; ADAM10 inh: inactive; GC-B act: inactive; ADAM10 counter: 36.7; ADAM17 confirm: 11.2

Results for COc1ccccc1CCn1cnc(-c2ccc(F)cc2)c1C(C)C ?
ADAM17 inh: inactive; NPR1 activator: inactive; ADAM10 inh: inactive; GC-B act: inactive

How did CN(C)S(=O)(=O)Oc1cccc(C(=O)Nc2ccc(Cl)c(Cl)c2)c1 do in these assays?
ADAM17 inh: 9.2; FAS TE block: inactive; NPR1 activator: inactive; ADAM10 inh: inactive; GC-B act: inactive; ADAM10 counter: 34.7; ADAM17 confirm: 20.1

What do the screens show for `CCOC(=O)c1sc2nc3c(SCC(=O)O)cc(C(=O)c4ccccc4O)cn3c(=O)c2c1C`?
ADAM17 inh: inactive; FAS TE block: inactive; NPR1 activator: inactive; ADAM10 inh: inactive; GC-B act: inactive

Screening data (PubChem BioAssay)
